Out of some 1,400 compounds screened, about 55 (4%) were called active. The rule behind the calls is not given here. The list is a sample of the results. Measured potencies and affinities stand elsewhere.

The nature of this experiment: viability loss in A549 cells – cell-based, plate reader, cherry-pick samples, cytotoxicity control, dose response (AID 687028).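 Note: cells incubated with compound for three days before reading.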 Particulars: series mostly up to 19.5 µM.
As for `COc1ccc(-c2cnc3c(NC(C)=O)cc(-c4ccccc4OC)cn23)cc1OC`, the result was inactive.

As to `O=C(OCc1ccccc1)N1CCC2CC1c1ccc(-c3ccc4c(c3)OCO4)cc12` (stereo not given), the call was inactive.

Take `Cc1cc(F)ccc1S(=O)(=O)Nc1ncnc2scc(-c3ccc(F)cc3)c12`: the molecule was classed as inactive.

On to `C[C@@H]1CN([C@@H](C)CO)C(=O)c2cc(NC(=O)Nc3ccc(C(F)(F)F)cc3)ccc2O[C@@H]1CN(C)C(=O)NC1CCCCC1`, for which the molecule was classed as inactive.

Take `CC1(C(=O)NCc2ccccc2)CN(S(C)(=O)=O)CC(=O)N1CCc1ccccc1F` (stereo not given): the call was inactive.

Turning to `COc1ccccc1S(=O)(=O)N(C)C[C@H]1Oc2cc(C#CCC(C)C)ccc2S(=O)(=O)N([C@@H](C)CO)C[C@@H]1C`, the call was inactive.

Take `Cc1ccc2oc3c(c(=O)c2c1)C(c1cccc(Cl)c1)N(CCCN1CCOCC1)C3=O` (stereo not given): the call was inactive.

With `O=C(NCc1ccccn1)C(=O)NCC1OCCN1S(=O)(=O)c1ccc(Br)cc1` (stereo not given), the outcome was inactive.

As to `O=C(c1ccc2c(c1)OCO2)N1CCC(Cc2ccccc2)CC1`, the molecule was classed as inactive.

Turning to `CC1(NC(=O)c2cc(Cl)nc3ccccc23)CCS(=O)(=O)C1` (stereo not given), the outcome was inactive.

On to `COc1ccc(Cl)cc1N1C(=O)CC(N2CCN(S(=O)(=O)c3ccccc3F)CC2)C1=O` (stereo not given), for which the outcome was inactive.

With `CN(C)c1ccc(-c2cc3ccccc3c(=O)o2)cc1`, the outcome was inactive.

As for `Cc1ccc(C)c(C(Nc2ccccc2)c2ccc3ccc(C)nc3c2O)c1` (stereo not given), the outcome was inactive.

For `CCOC(=O)Cc1sc(N)nc1C`, the outcome was inactive.

As to `O=C(Nc1cccc(Cl)c1)c1ccccc1`, the call was inactive.

As to `CCCCCNC(=O)c1[nH]c(C(F)(F)F)nc1-c1ccccc1`, the molecule was classed as inactive.

With `COC(=O)c1ccc2nc(C3CCCCC3)c(Cc3ccccc3OC)n2c1`, the molecule was called inactive.

Consider `CCCCNC(=O)c1ccc(NS(=O)(=O)c2ccc3[nH]c(=O)[nH]c3c2)cc1`, for which the molecule was classed as inactive.

For `COc1cc(NC(C)=O)c2ncccc2c1Br`, the molecule was called inactive.

On to `CC(=O)Nc1cccc2ncccc12`, for which the outcome was inactive.

For `CCOc1cc(CNCCN2CCOCC2)ccc1OCc1ccccc1Cl`, the molecule was classed as inactive.

With `CC1=NCCN1CCNC(=O)Nc1ccc(C(C)(C)C)cc1`, the molecule was classed as inactive.

For `C[C@H](CO)N1C[C@H](C)[C@H](CN(C)C)Oc2ncc(C#CC3CC3)cc2C1=O`, the outcome was inactive.

With `C/C=C/c1ccc([C@H]2[C@@H](CO)N3CCCCN(S(=O)(=O)c4ccccc4)C[C@@H]23)cc1`, the molecule was classed as inactive.

In the case of `C[C@H](CO)N1C[C@H](C)[C@H](CN(C)C(=O)c2ccccc2)Oc2cc(C3=CCCCC3)ccc2S1(=O)=O`, the molecule was classed as inactive.

As for `Cc1ccc(S(=O)(=O)N(C)C[C@H]2Oc3ccc(NS(=O)(=O)c4ccc(F)cc4)cc3C(=O)N([C@H](C)CO)C[C@@H]2C)cc1`, the call was inactive.

In the case of `Cc1cc(O)c(C(C)C)cc1NC(=O)c1ccccc1Cl`, the outcome was inactive.

Regarding `Cc1ccc(OCCCCNC(C)c2ccccc2)c(C)c1` (stereo not given), the outcome was inactive.

Regarding `Cc1ccc(NC(=O)C(=O)NCC2CCCN2S(=O)(=O)c2cccs2)cc1` (stereo not given), the outcome was inactive.

Regarding `N#C[C@@H]1[C@H](c2ccc(C#Cc3ccccc3F)cc2)[C@@H](CO)N1C(=O)C1CC1`, the molecule was classed as inactive.

For the molecule `COc1ccc(C(C)(NC(C)=O)c2nc(-c3cccc(F)c3)cs2)cc1` (stereo not given), the molecule was classed as inactive.

In the case of `ClCCCc1cn(C[C@H]2CC[C@@H]([C@@H]3CC[C@H](Cn4cc(CCCCl)nn4)O3)O2)nn1`, the molecule was called inactive.

In the case of `C[C@H]1CN([C@@H](C)CO)C(=O)c2cccc(NS(=O)(=O)c3ccccc3)c2O[C@@H]1CN(C)Cc1ccc(Cl)c(Cl)c1`, the molecule was called inactive.

`Cc1c(C(=O)OC(C)C)sc(N)c1C(=O)OC(C)C`: the molecule was called inactive.

In the case of `O=C(NCCNC(=O)c1cc(F)cc(F)c1)c1cc(F)cc(F)c1`, the result was inactive.

For the molecule `CCCc1nc2ccccc2n1C(C)C(=O)NC(C)(C)C` (stereo not given), the molecule was classed as inactive.

Turning to `O=C(NCc1ccccc1)C(c1ccncc1)n1c(=O)c(-c2ccccc2)nc2ccccc21` (stereo not given), the call was inactive.

`COc1ccc2c3c([nH]c2c1)[C@@H](CO)N(C(=O)C1CCOCC1)CC31CN(C)C1`: the result was inactive.

Turning to `CN(C)C(=O)c1cccc(-c2ccc3c(c2)[C@@H]2[C@@H](CCN2C(=O)Cc2ccncc2)[C@@H](CO)N3)c1`, the molecule was called inactive.

On to `COc1ccc(CC(=O)Nc2ccc(C)c(S(=O)(=O)N3CCCCCC3)c2)cc1`, for which the outcome was inactive.

For the molecule `COc1ccc(C)cc1NC(=O)C1CCN(S(=O)(=O)c2cccc3cccnc23)CC1`, the molecule was called inactive.

`O=c1c2cc(Br)ccc2[nH]c(=S)n1Cc1ccccn1`: the outcome was inactive.

In the case of `CCc1c(C(=O)Nc2cc(C(=O)OC)ccc2C)csc1C`, the molecule was classed as inactive.

`CC(=O)Nc1cccc(OCCCNC(=O)c2ccc(C(C)(C)C)cc2)c1`: the call was inactive.

Regarding `CC(C)(C)c1ccc(C(=O)Nc2ccc3c(c2)C(=O)NC3=O)cc1`, the call was inactive.

In the case of `CN(C)CC(=O)Nc1ccc2c(c1)[C@@H]1C[C@@H](CC(=O)NC3CCCCC3)O[C@H](CO)[C@@H]1O2`, the outcome was inactive.

For the molecule `CC(Oc1ccccc1Cl)C(=O)N1CCOCC1` (stereo not given), the outcome was inactive.

Consider `COc1cccc(NC(=O)COc2cccc3c2CCNC3=O)c1`, for which the call was inactive.

On to `Cc1ccc(NC(=O)C2CCN(S(C)(=O)=O)CC2)cc1Cl`, for which the outcome was inactive.

Consider `Cc1ccc(C)c(NS(=O)(=O)c2cc(C(=O)NCc3ccncc3)ccc2C)c1`, for which the outcome was inactive.

With `COc1ccc(NC(=O)N2C[C@@H](O)COC[C@@H]3O[C@H](CC(=O)NC4Cc5ccccc5C4)CC[C@H]32)cc1`, the result was inactive.

Regarding `O=C(NCCN1CCC(n2c(=O)[nH]c3ccccc32)CC1)c1ccccc1`, the molecule was classed as inactive.

As to `CCCCNC(=O)C[C@@H]1C[C@@]2(C(=O)OC)CCCCC=C2N(CCC2=CCCCC2)C1=O`, the molecule was called inactive.

As for `COC(=O)[C@]12CCCCC=C1N(Cc1cccc3ccccc13)C(=O)[C@H](CC(=O)NCCC(C)C)C2`, the molecule was classed as inactive.

With `CCOC(=O)[C@]12CCC=C1N(Cc1cccc3ccccc13)C(=O)[C@H](CC(=O)N1CCCC1)C2`, the call was inactive.

Regarding `CCOC(=O)[C@]12CCCC=C1N(Cc1ccccc1)C(=O)[C@H](CC(=O)NCc1cccs1)C2`, the result was inactive.

For `O=C(c1ccc(F)cc1)N1CCC(C(=O)N2CCCc3ccccc32)CC1`, the outcome was inactive.

In the case of `COc1ccccc1CN1[C@H](CO)[C@@H](c2ccccc2)C12CN(C(=O)c1ccccn1)C2`, the molecule was called inactive.

In the case of `CC1CCN(CCOc2ccc(OCc3ccccc3)cc2)CC1`, the molecule was classed as inactive.

Regarding `CCc1cccc(OCCN2CCCC2)c1`, the call was inactive.

For the molecule `CC(OC(=O)c1ccc2c(=O)n3c(nc2c1)CCC3)C(=O)NC1CCCCC1C` (stereo not given), the result was inactive.

For `C[C@@H]1CCCCO[C@@H](CN(C)C(=O)Nc2ccc(C(F)(F)F)cc2)[C@H](C)CN([C@H](C)CO)C(=O)c2cc(NC(=O)Cc3ccccc3)ccc2O1`, the molecule was classed as inactive.

`C[C@@H]1CN([C@H](C)CO)C(=O)c2cc(NC(=O)Nc3ccc(C(F)(F)F)cc3)ccc2O[C@@H](C)CCCCO[C@@H]1CN(C)C(=O)Cc1ccccc1`: the result was inactive.

Take `C[C@H](CO)N1C[C@H](C)[C@H](CN(C)C(=O)Nc2ccc(F)cc2)OCCCC[C@H](C)Oc2ccc(NC(=O)c3ccccc3)cc2C1=O`: the molecule was classed as inactive.

Regarding `C[C@@H]1CCCCO[C@H](CN(C)Cc2ccc(C(F)(F)F)cc2)[C@H](C)CN([C@@H](C)CO)C(=O)c2cc(NC(=O)c3ccccc3)ccc2O1`, the molecule was called inactive.

Take `Cc1nc2ccccc2n1C(c1cccnc1)c1nc2ccccc2[nH]1` (stereo not given): the result was inactive.

`O=C1c2ccccc2C(=O)N1CC(=O)N1c2ccccc2Sc2ccc(C(F)(F)F)cc21`: the molecule was called inactive.

`COc1ccccc1NCC(=O)N/N=C(\C)c1ccc(Br)s1`: the call was inactive.

On to `O=C(NCCCCNC(=O)c1cccnc1Cl)c1cccnc1Cl`, for which the molecule was classed as inactive.

On to `Oc1ccc(Cl)cc1CNCc1ccc(F)cc1`, for which the result was inactive.

As for `Cc1ccc(CNCc2cc(Cl)ccc2O)cc1`, the call was inactive.

Regarding `O=C(NC1CC1)c1cccc(NC(=O)c2cc(S(=O)(=O)N3CCOCC3)ccc2Cl)c1`, the molecule was called inactive.

In the case of `O=C(C[C@@H]1CC[C@H]2[C@@H](COC[C@H](O)CN2C(=O)c2ccccc2F)O1)NCc1ccccc1`, the call was inactive.

Take `COc1cccc(C(=O)N2CCOCC2)c1`: the molecule was called inactive.

For the molecule `CCC(=O)Nc1nnc(/C=C/c2ccc(OC)cc2)s1`, the result was inactive.

As for `C[C@@H]1CCCCO[C@H](CN(C)C(=O)NC2CCCCC2)[C@@H](C)CN([C@H](C)CO)C(=O)c2cc(NC(=O)CCCCCC(=O)Nc3ccccc3N)ccc2O1`, the result was inactive.

Turning to `Clc1cc(Br)ccc1OCCOCCN1CCCC1`, the molecule was called inactive.

For `Clc1cc(Br)ccc1OCCCn1ccnc1`, the molecule was classed as inactive.

Turning to `COc1ccc(C(=O)NCCNc2nc3c(C)cccc3cc2C#N)cc1OC`, the molecule was classed as inactive.

Take `Cn1c(N)c(C(=O)N2CCN(c3ccccc3)CC2)c(=O)n(C)c1=O`: the molecule was classed as inactive.

Regarding `CN1c2ccc(Br)cc2[C@@H]2[C@@H](CCN2C(=O)C2CCCC2)[C@H]1CO`, the result was inactive.

On to `CN1c2ccc(Br)cc2[C@H]2[C@H](CCN2C(=O)C2CCC2)[C@H]1CO`, for which the molecule was classed as inactive.

`COc1cccc(C2(c3cccc(OC)c3)CC2C(=O)Nc2ccc(F)cc2)c1` (stereo not given): the molecule was classed as inactive.

For `CN1C(C)(C)c2ccccc2OS1(=O)=O`, the molecule was classed as inactive.

As for `COc1ccc(S(=O)(=O)N2CCC(C(=O)NCCC(=O)NCc3ccccn3)CC2)cc1`, the call was inactive.

Turning to `O=C(CN1CCN(S(=O)(=O)c2ccccc2F)CC1)NC1CCCC1`, the molecule was classed as inactive.

As for `O=C(NCc1ccccc1)[C@H]1CCCN1C(=O)[C@H]1CCCN1C(=O)c1ccc(Cl)cc1`, the result was inactive.

As to `COc1ccc(C2=Nn3c(nnc3-c3ccccc3Cl)SC2)cc1OCC1CC1`, the molecule was called inactive.

Take `Cc1ccc(S(=O)(=O)Cc2ccccc2Cl)cc1`: the molecule was classed as inactive.

As for `CC(NC(=O)CN1CCN(c2cccc(Cl)c2)CC1)c1ccccc1` (stereo not given), the molecule was called inactive.

Regarding `CC(C)(C)c1ccc(C(=O)OCC(=O)Nc2sc3c(c2C#N)CCC3)cc1`, the molecule was classed as inactive.

For the molecule `COc1ccc(C(CNC(=O)c2cccc3cccnc23)N(C)C)cc1` (stereo not given), the molecule was called inactive.

Consider `COc1ccc(-c2nc(NCCCN(C)C)c3ccccc3n2)cc1`, for which the result was inactive.

`COC(=O)[C@@H]1[C@H](CCc2ccccc2)NC(=O)N(Cc2ccccc2)[C@@H]1C`: the result was inactive.

Turning to `COc1ccc(C2=Nc3ccccc3N(C(=O)c3ccncc3)C2C(=O)NC(C)C)cc1` (stereo not given), the call was inactive.

The values are drawn from PubChem BioAssay AID687028 (Broad Institute, 2013).
